Screen size: about 220,000 compounds; about 910 (0.41%) were called active. Shown is part of a subset that was picked to be rich in actives. Entries with a potency or affinity are not part of this list. Unmarked numbers belong to inactive results.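 The calls were made as follows: active = primary inhibition above the hit cutoff, then over 50% inhibition at one or more dose response concentrations (cut at about 23% in these data, passing the limit was not always enough); inconclusive = conflicting primary data, or primary hits not chosen for dose response; inactive = low primary inhibition, or under 50% at every dose.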

The test deals with Aminopeptidase N (Plasmodium falciparum (isolate 3D7)) (UniProt O96935). The experiment in a line: P. falciparum M1AAP inhibitors, biochemical, fluorogenic H-Leu-NHMec substrate, 1536-well (AID 1445).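 Also: plate controls were DMSO full reaction for no effect and no enzyme background for full effect.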 Conditions: recombinant M1AAP, H-Leu-NHMec fluorogenic kinetic assay; at 30 µM, active compounds read high unless noted.
Sequence of Aminopeptidase N (Plasmodium falciparum (isolate 3D7)) (O96935 whole entry, looked up): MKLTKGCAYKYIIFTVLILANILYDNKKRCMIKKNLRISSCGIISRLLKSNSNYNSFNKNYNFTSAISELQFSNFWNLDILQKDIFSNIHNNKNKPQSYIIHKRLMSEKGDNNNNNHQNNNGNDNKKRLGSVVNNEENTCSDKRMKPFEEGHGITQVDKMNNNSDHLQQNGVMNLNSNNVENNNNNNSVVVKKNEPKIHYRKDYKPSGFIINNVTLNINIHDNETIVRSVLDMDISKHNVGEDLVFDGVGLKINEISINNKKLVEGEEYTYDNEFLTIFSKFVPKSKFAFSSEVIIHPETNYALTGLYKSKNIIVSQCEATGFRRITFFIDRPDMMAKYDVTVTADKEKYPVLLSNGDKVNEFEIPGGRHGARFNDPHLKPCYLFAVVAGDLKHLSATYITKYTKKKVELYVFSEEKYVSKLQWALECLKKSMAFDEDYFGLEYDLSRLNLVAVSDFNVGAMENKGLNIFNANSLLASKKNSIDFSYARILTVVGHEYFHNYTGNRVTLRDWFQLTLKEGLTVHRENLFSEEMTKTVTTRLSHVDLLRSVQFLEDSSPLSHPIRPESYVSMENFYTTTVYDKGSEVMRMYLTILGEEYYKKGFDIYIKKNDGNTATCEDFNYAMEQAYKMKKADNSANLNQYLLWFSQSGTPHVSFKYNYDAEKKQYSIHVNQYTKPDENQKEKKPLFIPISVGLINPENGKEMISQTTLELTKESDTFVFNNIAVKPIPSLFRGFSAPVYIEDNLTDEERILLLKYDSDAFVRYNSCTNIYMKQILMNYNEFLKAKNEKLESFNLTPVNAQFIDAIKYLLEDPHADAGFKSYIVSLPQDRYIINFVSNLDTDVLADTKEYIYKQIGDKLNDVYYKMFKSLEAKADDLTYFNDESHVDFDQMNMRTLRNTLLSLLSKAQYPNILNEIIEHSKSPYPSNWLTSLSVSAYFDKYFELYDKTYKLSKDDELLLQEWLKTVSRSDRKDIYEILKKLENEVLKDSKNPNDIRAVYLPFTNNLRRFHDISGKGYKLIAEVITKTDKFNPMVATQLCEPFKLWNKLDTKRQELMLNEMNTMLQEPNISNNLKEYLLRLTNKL
In general, inhibition refers to the drop in the measured response relative to a control, in per cent. For the compound `O=C(Nc1ccc(-n2cnnn2)cc1)C1CCCN1C(=O)NC1CCCCC1` (centres undefined), the inhibition is 3.93%.
In the case of `CCCCCCOc1ccc(C(CC(=O)O)C(N)=O)cc1` (centres undefined) it was -7.78%; in that of `NC(=O)N/N=C/c1cn(-c2ccccc2)nc1-c1cccs1`, 4.92%.
The value for `O=C(C=C1CCN(c2ncc(C(F)(F)F)cc2Cl)CC1)NNC(=O)Nc1ccc(Cl)cc1` was 1.48%; that for `c1ccc(Nc2nc(N3CCCCC3)nc(N3CCCCC3)n2)cc1` was 2.1%; that for `COc1cc(C2c3c(-c4ccccc4)n[nH]c3C(=O)N2c2ccc(C(=O)O)cc2)ccc1O` (centres undefined) was 14.8%.
In the case of `O=c1[nH]c2ccc(Cl)cc2c(-c2ccccc2)c1SC(=S)N1CCOCC1` it was 44%; in that of `Cc1oc2c(C)c3oc(=O)c4c(c3cc2c1C)CCCC4`, 4.09%; in that of `CCCC(=O)N(Cc1cc2cccc(C)c2[nH]c1=O)c1ccccc1OC`, 0.65%.
With `Cc1cc(Cl)ccc1OCCCC(N)=O`, the inhibition was 1.94%.
The value for `CC(C)N(C)C1CCN(C(=O)Nc2ccc(Cl)c(Cl)c2)CC1` was 6.97%; that for `Cn1c(CNC(=O)c2ccccc2)nnc1SCC(=O)Nc1nccs1` was 0.84%.
On to `CC(=O)Cc1nsc(NC(=O)c2ccc(COc3ccc(C)cc3)o2)n1`, for which the inhibition was 8.72%.
In the case of `CCCCc1nc(Cl)c(C#N)c2c1CSC(C)(C)C2` it was 0.12%.
In the case of `CCOc1ccc(C(=O)N/N=C/c2ccc(-c3ccc(S(=O)(=O)Nc4ncccn4)cc3)o2)cc1` it was 55.9% (active); in that of `CN(CC(=O)Nc1cccc2ccccc12)C(=O)/C=C/c1cccs1`, 16.9%.
The value for `COC(=O)/C(N=Nc1cccc(C(F)(F)F)c1)=C(\C)O` was 8.29%; that for `O=C(/C=C/c1cccs1)NC(=S)Nc1ccccc1` was 22%; that for `CCN(CC)Cc1oc(CO)cc(=O)c1O` was 5.8%.
Take `Cn1c(SCC(=O)N2CCOCC2)nnc1-c1cccc(NC(=O)c2ccccc2F)c1`: the inhibition was 25.4% (active).
In the case of `O=C(O)c1ccc(COc2ccccc2/C=C2\NC(=O)N(Cc3ccccc3)C2=O)cc1` it was -0.49%; in that of `CCOC(=O)c1c(-c2ccc(C)o2)csc1NC(=O)CSc1ncn[nH]1`, 0.41%.
The value for `CCOc1ccc(-n2c(=O)[nH]cc(C(=O)N3CCc4ccccc43)c2=O)cc1` was 1.21%.
The value for `CCN(CC)C(=O)c1sc2nc(-c3cccs3)cc(-c3cccs3)c2c1N` was 7.47%; that for `Cc1nnc2n1NC(c1ccc(Cl)cc1)C(C(=O)N(C)C1CCCCC1)S2` (centres undefined) was 14.7%.
In the case of `CCOc1ccc(OCC)c(NC(=O)CN2CCC(NC(=O)c3cccc(F)c3)CC2)c1`, the inhibition is 8.37%.
In the case of `O=C(c1nc2ccccn2c1CN1CCC(Cc2ccccc2)CC1)N1CCCC1` it was 5.48%.
The value for `CCC(=O)Nc1ccc(-n2nnnc2SCC(=O)NNC(=O)c2ccco2)cc1` was 4.76%.
The value for `COc1ccc(CNC(=O)C(c2ccncc2)N(C(=O)Cc2cccs2)c2ccccc2C)cc1` (centres undefined) was -1.48%.
For `CC(=O)N1CCc2cc(S(=O)(=O)CCC(=O)Nc3ccc4c(c3)OCCO4)ccc21`, the inhibition is 7.36%.
In the case of `CCC(c1nnnn1Cc1ccco1)N1CCC(C(N)=O)CC1` (centres undefined), the inhibition was 10.1%.
The value for `O=C(CN1CCCN(S(=O)(=O)c2ccc(F)cc2)CC1)Nc1ccccc1Br` was 7.31%; that for `CCOC(=O)c1cc(C)sc1/N=C/C1C(=O)CC(C)(C)CC1=O` was 1.61%.
For `CCCOc1ccc(C(=O)Nc2ccc(S(=O)(=O)Nc3onc(C)c3C)cc2)cc1`, the inhibition was -1.24%.
Consider `CCC(C)NC(=O)CN(C)S(=O)(=O)c1ccc2c(c1)c(=O)n(C)c(=O)n2C` (centres undefined), for which the inhibition was -4.82%.
In the case of `CCCn1c(OC)nc2c1c(=O)n(C)c(=O)n2C` it was 1.88%; in that of `O=[N+]([O-])c1ccc(-c2ccc(/C=N/c3c(-c4ccco4)nc4ccccn34)o2)cc1`, 27.6% (active); in that of `O=C(O)Cc1ccc(-c2ccccc2-c2ccccc2)cc1`, 6.14%.
The value for `O=C(NC1CCN(C(=O)NC2CCCCC2)CC1)c1ccco1` was 11.5%.
`COc1ccc(NC(=O)c2ccc(-c3ccccc3Cl)o2)cc1`: the inhibition is 2.03%.
In the case of `COC(=O)CCC(=O)NNC(=O)Cc1ccccc1` it was 1.14%; in that of `COc1ccc(OC)c(C2CC(c3c(-c4ccccc4)c4cc(Cl)ccc4[nH]c3=O)=NN2S(C)(=O)=O)c1` (centres undefined), 6.89%; in that of `O=c1nc2n(c3ccc(Br)cc13)CCS2`, 1.45%.
In the case of `Oc1[nH]c2ccccc2c1/C=N/N1CCCCC1` it was -0.99%.
The value for `COc1ccc([N+](=O)[O-])cc1NS(=O)(=O)c1cccc(C(=O)O)c1` was 7.17%; that for `CC1CCc2nc3ccc(S(=O)(=O)N4CCC(C(=O)N5CCCCCC5)CC4)cc3c(C(=O)O)c2C1` (centres undefined) was 13.6%; that for `Cn1c(N)c(C(=O)COC(=O)C2=COCCO2)c(=O)n(C)c1=O` was 3.8%.
In the case of `COC(=O)C1=C(Nc2ccc(C)cc2)C=C(C)C(C(=O)OC)C1c1ccc(OC)cc1` (centres undefined), the inhibition was -4%.
The value for `COc1ccccc1/C=C/C(=O)NCC(=O)N/N=C/c1cc(Br)ccc1OC` was 22.4%; that for `CCN(CC)S(=O)(=O)c1cccc(-c2n[nH]c(=S)n2/N=C/c2ccc(OC)cc2)c1` was 13.1%; that for `Cc1cc2cc(C(c3nnnn3Cc3ccco3)N3CCc4ccccc43)c(=O)[nH]c2cc1C` (centres undefined) was 21.9%.
The value for `CCOC(=O)CNS(=O)(=O)c1ccc2c3c(cccc13)C(=O)N2CC` was 7.58%; that for `CCOc1ccccc1NC(=S)NCCCn1ccnc1` was -1.93%.
The value for `Cn1c(C(O)C(O)c2ccccc2)nc2ccccc21` (centres undefined) was -1.04%.
Regarding `CSc1nc(C)cc(C)c1C(N)=O`, the inhibition is 6.25%.
The value for `Cc1cc(C)n2nc(C(=O)NCc3ccco3)cc2n1` was 8.12%; that for `COc1ccc(OC)c(C2=NOC(C(=O)NCc3ccccn3)C2)c1` (centres undefined) was -2.41%.
In the case of `CCOc1ccc(CCNC(=O)Cc2nn[nH]n2)cc1OCC` it was -2.11%.
The value for `COc1ccc(C(=O)N/N=C/c2c(CO)cnc(C)c2O)cc1` was 14.8%.
On to `Cc1ccc(C(C(=O)NC(C)(C)C)N(Cc2cccs2)C(=O)c2ccc3c(c2)OCCO3)cc1` (centres undefined), for which the inhibition is 9.95%.
The value for `Cc1c(N2C(=O)C(=O)/C(=C(/O)c3ccccc3)C2c2ccc(F)cc2)c(=O)n(-c2ccccc2)n1C` (centres undefined) was 5.61%.
The value for `COC(=O)CSC1=C(C#N)C(c2ccccc2)CC(=O)N1` (centres undefined) was 1.02%; that for `Cc1cc(S(=O)(=O)Nc2cccc(Cl)c2)c(C)s1` was 7.05%; that for `CCC1(CC)Cc2ccccc2C(=O)N1` was 2.59%.
The value for `COc1ccc(C2CC(c3ccc4ccccc4c3)=NN2C(=O)COC(=O)C2CCC(=O)N2)cc1` (centres undefined) was 2.25%; that for `CCN(CC)S(=O)(=O)c1ccc(-c2nnc(SCC(=O)N3CCOCC3)o2)cc1` was -1.63%; that for `COc1ccc(/C=C/c2cc(C(F)(F)F)[nH]c(=O)n2)cc1OC` was 10.6%.
Turning to `Nc1cccc(-c2nc3ccc(N)cc3s2)c1`, the inhibition was 8.49%.
For `CN(C)C1=NC(=O)/C(=C\c2ccccc2)S1`, the inhibition is 3.5%.
Take `CCC(=O)N1CCN(C(C)=O)C1c1ccccc1` (centres undefined): the inhibition is -1.61%.
On to `CC(=O)Nc1ccc(S(=O)(=O)Oc2ccc(/C=N/N=C3/NC(=O)C(CC(=O)O)S3)cc2)cc1` (centres undefined), for which the inhibition was 10.6%.
In the case of `Cc1ccc(N2C(=O)[C@@H]3C(C(=O)CN4C(=O)c5ccccc5C4=O)=NN[C@@H]3C2=O)c(C)c1` it was 4.06%; in that of `O=C(N/N=C\c1ccc([N+](=O)[O-])o1)C1COc2ccccc2O1` (centres undefined), 15.2%.
The value for `COc1cc(/C=C(/C#N)c2ccc(F)cc2)ccc1OCc1ccc(C(=O)O)o1` was 27.4% (active); that for `O=S(=O)(NCc1ccccn1)c1cccc2nsnc12` was 3.36%; that for `Cc1sc2nc3c(C(=O)N4CCCC4)cc(C(=O)c4ccccc4O)cn3c(=O)c2c1C` was 17.2%.
The value for `CCC(=O)Nc1ccc(S(=O)(=O)Nc2cc(C)on2)cc1` was -4.75%; that for `CC(C)C[C@H](NC(=O)c1[nH]cnc1C(=O)N[C@@H](C)C(=O)OC(C)(C)C)C(=O)OC(C)(C)C` was -4.65%.
Consider `COc1ccc(CN(C)CC(=O)Nc2ccccc2-c2ccccc2)c(OC)c1`, for which the inhibition is 6.36%.
In the case of `Cc1oc2cc([N+](=O)[O-])c(O)c([N+](=O)[O-])c2c1C(=O)c1ccc(Cl)cc1` it was 16.5%; in that of `Cc1ccc(-c2nc(SCC(=O)NCCN3C(=O)CSC3=O)[nH]c2-c2ccc(C)cc2)cc1`, -5.28%.
In the case of `N#CCSc1nnc(Cc2cccs2)n1C1CCCCC1` it was 1.61%; in that of `CCOC(=O)c1cc(C)[nH]c(=S)c1C#N`, 5.55%; in that of `Cc1cccc(N(Cc2cc3ccccc3[nH]c2=O)C(=O)c2cccs2)c1`, 0.39%.
As to `COc1ccc(/C=N/NC(=O)c2ccc(N)cc2)cc1Cn1cc([N+](=O)[O-])cn1`, the inhibition was 16.6%.
The value for `COc1ccc(/C=C2\CCCC3C2=NN(C(=O)COC(=O)CNC(=O)c2ccccc2)C3c2ccc(OC)cc2)cc1` (centres undefined) was 2.31%.
The value for `Cc1ccc(C)c(Oc2coc3cc(OCC(=O)Nc4ccccc4C(C)C)ccc3c2=O)c1` was 2.02%.
`CCC1CCc2[nH]nc(C(=O)O)c2C1` (centres undefined): the inhibition was 7.24%.
For the compound `COC(=O)c1ccc(S(=O)(=O)N2CCCN(Cc3ccccc3)CC2)n1C`, the inhibition was -2.02%.
The value for `Cc1ccc(CN2CCN(C3CSCCSC3)CC2CCO)cc1` (centres undefined) was -1.96%; that for `COc1cc([N+](=O)[O-])ccc1NC(=O)CCCOc1ccc(C)cc1` was 17.4%; that for `Cc1ccccc1OCc1nc2ccccc2c(=O)n1NC(=O)c1ccco1` was 22.7%.
The value for `CCOc1cc(/C=C2\SC(=S)N(Nc3ccccc3)C2=O)ccc1O` was 14.7%.
The value for `O=C(O)c1ccc(-c2ccccn2)s1` was 0.37%; that for `CCOc1ccc(CCNC(=O)C2CCCN(c3nn4c(=O)cc(C)nc4s3)C2)cc1` (centres undefined) was 1.13%; that for `O=C(N/N=C/c1ccc([N+](=O)[O-])o1)c1cc2c(ccc3ccccc32)o1` was 5.62%.
Consider `CCN(CC(N)=O)S(=O)(=O)c1ccc(F)cc1`, for which the inhibition was 2.95%.
The value for `COc1cc(/C=C/C(=O)O)ccc1OS(=O)(=O)c1ccc(C)cc1` was 0.48%; that for `CC(C)CC1=NN2C(=N)/C(=C\c3coc4ccccc4c3=O)C(=O)N=C2S1` was 58%.

The record behind these values is PubChem BioAssay AID1445 (SRMLSC, 2008).
